Data on 23 molecules can be found in PubChem BioAssay.

Assay [1] has as its system XIP peptide (Xip251-270) binding. Briefly: XIP fragment 251-270 binding compounds – biochemical, small-molecule microarray, fluorescence 635/667 nm, 0.1 µg/mL protein, primary screen (AID 1182). As to conditions: fluorescent protein binding, 635 nm, higher = more signal, called active from +8 up or from −8 down.
Another assay has as its system XIP peptide (Xip251-270). Briefly: compounds binding XIP fragment 251-270 – biochemical, small-molecule microarray, fluorescence 635/667 nm, 0.5 µg/mL protein, primary screen (AID 1183). The conditions noted are these: fluorescence 635 nm, higher = more signal.
A short description of assay [2]: blood-stage malaria parasite viability loss – strain 3D7, DAPI fluorescence, 100 nL, primary screen (AID 1184).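 Also: parasites grown inside human red blood cells in medium with human serum.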 As to conditions: P. falciparum 3D7 growth, 3 d, higher = more signal.
Assay [3] addresses Homeobox protein Hox-A13 (Mus musculus) (UniProt Q62424). Briefly: disruptors of Hoxa13 oligonucleotide interaction – biochemical, fluorescence polarization, labeled oligonucleotide, primary screen (AID 1185). As to conditions: Hoxa13:DNA binding, 15 min, higher = more signal, called active from +8 up or from −8 down. (In general: Polarisation of emitted light reports the rotation of a fluorescent probe.)

Active and inactive are the calls of the source.

Homeobox protein Hox-A13 (Mus musculus), sequence (Q62424 whole entry, looked up): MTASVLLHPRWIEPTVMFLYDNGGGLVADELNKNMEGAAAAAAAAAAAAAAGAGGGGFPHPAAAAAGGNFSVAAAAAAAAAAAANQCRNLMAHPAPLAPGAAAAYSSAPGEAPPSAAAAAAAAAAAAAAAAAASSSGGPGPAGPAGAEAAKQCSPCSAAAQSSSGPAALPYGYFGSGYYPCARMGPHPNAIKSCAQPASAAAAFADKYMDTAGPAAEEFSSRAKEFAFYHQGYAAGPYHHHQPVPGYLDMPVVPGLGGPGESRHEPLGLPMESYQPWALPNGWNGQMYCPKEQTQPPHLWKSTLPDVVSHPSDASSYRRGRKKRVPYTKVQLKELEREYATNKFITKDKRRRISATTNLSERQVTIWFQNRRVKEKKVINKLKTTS

For `COC(=O)CC=C[C@@H](C)[C@@H](C=NOC[C@@H](C)[C@H](OCc1ccccc1)C(C)C)NS(=O)(=O)c1ccc(C)cc1`, the figures for the composite z-score (in assay [1]; in the assay on XIP peptide (Xip251-270)) were 0.265 (inactive) and -0.0132, respectively. In addition, the z-score was -0.192 in assay [2] and -4.05 (inactive) in assay [3].
For `O=C1C2=CC[C@H]3C(=O)N(Cc4ccccc4)C(=O)[C@H]3[C@H]2[C@H](O)[C@@H]2O[C@H]12`, the figures for the composite z-score (in assay [1]; in the assay with XIP peptide (Xip251-270)) were 0.409 (inactive) and -0.194, respectively. Also, the values for the z-score in assay [2] and in assay [3] were -0.116 and -5.55 (inactive), respectively.
In the case of `COc1ccc(O[C@H]2C=C[C@@H](c3ccccc3)O[C@@H]2COC(=O)CCC(C)=NOC[C@@H](O)COCc2ccco2)cc1`, the composite z-score in assay [1] is -0.0073 (inactive); with XIP peptide (Xip251-270), -0.448. For the same molecule, the figures for the z-score in assay [2] and in assay [3] were 0.048 and -5.52 (inactive), respectively.
`CC(C)(C)N1C(=O)[C@H]2[C@H]3[C@H](O)[C@H](O)CC(=NNC(=O)OCc4ccccc4)[C@H]3CC[C@H]2C1=O`: the composite z-score in assay [1] is -0.401 (inactive); in the assay with XIP peptide (Xip251-270), 0.764. For the same molecule, the z-score in assay [2] is -1.37; in assay [3] it was -3.42 (inactive).
For `C[C@@H]1CC[C@H]2C(=O)OC(Cc3ccccc3)CN2[C@H]1c1ccc(Br)cc1` (some centres not stated), the composite z-score is -0.0207 (inactive) in assay [1] and 0.276 in the assay with XIP peptide (Xip251-270). The z-score was 0.695 in assay [2] and -3.22 (inactive) in assay [3].
Regarding `CC(=O)OC[C@H]1O[C@H](CC=NOC[C@@H](O)[C@H]2O[C@@H]3OC(C)(C)O[C@@H]3[C@H]2O)C=C[C@@H]1OC(C)=O`, the composite z-score was 0.232 (inactive) in assay [1] and 0.732 in the assay with XIP peptide (Xip251-270). The z-score in assay [2] was 0.158; in assay [3] it was -0.147 (inactive).
Taken in the same sequence, the figures for `CCOC(=O)[C@H](Cc1ccccc1)NC(=O)CCC1CC(OC(=O)NCc2cccc3ccccc23)CC2(CCCC(COC(=O)NCCc3ccc(Cl)cc3)O2)O1` (some centres not stated) were 0.351 (inactive), 0.568, -1.93 and -5.98 (inactive).
On to `CC#CCOCCC=C1c2ccccc2[C@@H](OC)[C@@H]1C`, for which the results for the composite z-score (in assay [1]; in the assay on XIP peptide (Xip251-270)) were 0.772 (inactive) and 0.0938, respectively. Also, the z-score in assay [2] was -1.02; in assay [3] it was -3 (inactive).
Take `CC(CCN1CCc2nc(-c3ccccc3)c(-c3ccccc3)cc2C1)=NOC(C)CN1CCCc2nc(C)c(C)cc21` (configuration not stated): the composite z-score is 0.161 (inactive) in assay [1] and 0.558 with XIP peptide (Xip251-270). In addition, the z-score in assay [2] is 0.5; in assay [3], -9.97 (active).
As to `CC(C)=CCCC(C)=CCON=C1C[C@@H](O)[C@@H](O)[C@@H]2[C@@H]3C(=O)N(c4cccc(Oc5ccccc5)c4)C(=O)[C@@H]3CC[C@H]12`, the composite z-score was 0.827 (inactive) in assay [1] and -0.256 in the assay with XIP peptide (Xip251-270). Further, the z-score was 0.395 in assay [2] and -0.963 (inactive) in assay [3].
The like results for `CCOC(=O)[C@H](Cc1ccccc1)NC(=O)CCC1CC(OC(=O)NCc2ccc3c(c2)OCO3)CC2(CCCC(COC(=O)NCCOc3ccccc3)O2)O1` (some centres not stated) were, in that order, -0.125 (inactive), 0.565, -1.57 and -0.985 (inactive).
The like results for `COC(=O)CC=C[C@@H](C)[C@@H](C=NOC(C)CN1CCCCc2nc(C)c(C)cc21)OC` (some centres not stated) were, in that order, 0.771 (inactive), 0.444, 1 and -4.37 (inactive).
On to `CCOC(=O)CCN1C(=O)[C@H]2[C@H]3[C@H](O)[C@H](O)CC(=O)[C@@H]3CC[C@H]2C1=O`, for which the composite z-score in assay [1] was 0.0603 (inactive); with XIP peptide (Xip251-270), 0.61. In addition, the z-score in assay [2] was -0.0726; in assay [3], -2.98 (inactive).
For the molecule `C=CC[C@@H]1C=C[C@H](ON=CC[C@@H]2C=C[C@H](OC(C)=O)[C@@H](COC(C)=O)O2)[C@@H](CO)O1`, the composite z-score in assay [1] is 0.571 (inactive); in the assay with XIP peptide (Xip251-270) it was 0.749. Further, the z-score in assay [2] was 0.422; in assay [3] it was -0.273 (inactive).
On to `CCN1C(=O)[C@H]2[C@H]3[C@H](O)[C@H](O)CC(=NO[C@@H](C)c4cc(-c5c(C)cc(C)cc5C)no4)[C@@H]3CC[C@H]2C1=O`, for which the results for the composite z-score (in assay [1]; in the assay with XIP peptide (Xip251-270)) were 0.359 (inactive) and 0.811, respectively. Further, the z-score was 0.563 in assay [2] and -6.73 (inactive) in assay [3].
On to `CO[C@@H]1COC(=O)[C@H](CCSC)NC(=O)CC=C[C@@H](C)COC(=O)[C@@H]2CCCN2C(=O)CC=C[C@H]1C`, for which the composite z-score is 0.665 (inactive) in assay [1] and 0.352 with XIP peptide (Xip251-270). Further, the z-score was -0.494 in assay [2] and 0.213 (inactive) in assay [3].
Turning to `C[C@H]1CC[C@H]2C(=O)OC(COc3ccc(C(C)(C)C)cc3)CN2[C@@H]1c1ccc(Br)cc1` (some centres not stated), the composite z-score in assay [1] was 0.0819 (inactive); in the assay on XIP peptide (Xip251-270), 0.3. Besides, the z-score was 1.52 in assay [2] and -3.32 (inactive) in assay [3].
For the molecule `COc1ccc(COC(=O)NN=C2C[C@@H](O)[C@@H](O)[C@@H]3[C@@H]4C(=O)N(Cc5ccc6c(c5)OCO6)C(=O)[C@@H]4CC[C@H]23)cc1`, the composite z-score in assay [1] is 0.369 (inactive); in the assay on XIP peptide (Xip251-270) it was 0.174. The z-score was -0.427 in assay [2] and -0.118 (inactive) in assay [3].
`CC(=O)OC[C@H]1O[C@H](CC=NO[C@@H](C)c2cn([C@H](CO)Cc3ccccc3)nn2)C=C[C@@H]1OC(C)=O`: the composite z-score in assay [1] is -0.0018 (inactive); in the assay with XIP peptide (Xip251-270) it was 0.361. In addition, the results for the z-score in assay [2] and in assay [3] were -1.13 and -0.583 (inactive), respectively.
For `CC(=O)OC[C@H]1O[C@H](CC=NOC(C)CN2CCCc3nc(C)c(C)cc32)C=C[C@@H]1OC(C)=O` (some centres not stated), the figures for the composite z-score (in assay [1]; in the assay with XIP peptide (Xip251-270)) were 1.29 (inactive) and 0.618, respectively. Moreover, the z-score is -0.224 in assay [2] and -6.1 (inactive) in assay [3].
On to `CON=C1c2cc(OC)ccc2O[C@H](c2cccc(OC)c2)[C@H]1O`, for which the figures for the composite z-score (in assay [1]; with XIP peptide (Xip251-270)) were 0.906 (inactive) and 0.464, respectively. Further, the z-score in assay [2] was 0.924; in assay [3], -0.365 (inactive).
With `O=C1[C@H]2[C@H]3[C@H](O)[C@H](O)CC(=NOC[C@@H](O)COCc4ccco4)[C@@H]3CC[C@H]2C(=O)N1C1CCCCC1`, the composite z-score in assay [1] is 0.288 (inactive); in the assay on XIP peptide (Xip251-270) it was 0.306. The figures for the z-score in assay [2] and in assay [3] were 1.7 and -4.42 (inactive), respectively.
As to `COC(=O)[C@H](C)NC(=O)CCC1CC(OC(=O)NCc2cccc3ccccc23)CC2(CCCC(COC(=O)NCc3ccccc3)O2)O1` (some centres not stated), the composite z-score was 0.0457 (inactive) in assay [1] and 0.461 in the assay with XIP peptide (Xip251-270). Also, the z-score in assay [2] is -2.02; in assay [3] it was -1.39 (inactive).
